Screening results (PubChem BioAssay)
This is a sample that favours compounds with a hit; in the whole collection about 1.1% have one here.
LmPK inhibitor = qHTS Assay for Inhibitors of Leishmania Mexicana Pyruvate Kinase (LmPK). AID 1721, 2009. Potency, µM (highest dose often 57.5 µM), without a hit: at the highest dose activity change, negative = inhibition, usual class: inhibitors. 290,000 tested, 0.37% active. purified LmPK, Kinase-Glo ATP luminescence, 1 h. Q27686; further: potency means the concentration at half of the fitted maximal effect; on the % scale 0 is the no-effect control and ±100 the full control effect
Target sequence (Q27686 whole entry, looked up): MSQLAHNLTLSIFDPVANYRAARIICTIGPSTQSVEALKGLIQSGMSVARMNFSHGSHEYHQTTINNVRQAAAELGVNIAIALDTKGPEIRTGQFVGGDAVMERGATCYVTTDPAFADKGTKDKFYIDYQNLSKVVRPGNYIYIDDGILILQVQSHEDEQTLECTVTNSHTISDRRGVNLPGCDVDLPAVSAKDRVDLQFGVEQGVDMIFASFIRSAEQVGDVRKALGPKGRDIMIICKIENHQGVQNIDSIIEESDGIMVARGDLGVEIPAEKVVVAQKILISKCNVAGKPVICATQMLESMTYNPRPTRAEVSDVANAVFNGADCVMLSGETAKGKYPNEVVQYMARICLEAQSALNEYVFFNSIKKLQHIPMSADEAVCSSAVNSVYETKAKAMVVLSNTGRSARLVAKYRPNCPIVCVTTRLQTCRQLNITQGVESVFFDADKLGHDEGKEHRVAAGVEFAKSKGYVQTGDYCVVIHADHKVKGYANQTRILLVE
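Screened at intermediate enzyme activity to detect both inhibitors and activators: LmPK at 0.1 nM, with a 0.5 nM enzyme column as activation reference. PEP 0.5 mM, ADP 0.1 mM; ATP detected by luminescence after 1 h.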
Tb PYK inh = qHTS of Trypanosoma Brucei Inhibitors; AID 624173, 2012; TbPYK enzyme, Kinase-Glo Plus ATP luminescence, 45 min; Potency, µM (highest dose often 76.8 µM), for the others: top-dose activity, negative = inhibition, actives largely listed as inhibitors; 410,000 tested, 0.12% active; further: potency means the concentration at half of the fitted maximal effect; on the % scale 0 is the no-effect control and ±100 the full control effect; nearly all actives have a fitted effect of over 50% in size
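ADP (130 uM final) triggers the TbPYK reaction after compound addition; incubation is 45 min at room temperature. Kinase-Glo Plus is then added and luminescence imaged. Normalized data are fitted to concentration-effect curves.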
SARS PLpro yeast-1 = qHTS of Yeast-based Assay for SARS-CoV PLP. S. cerevisiae expressing SARS-CoV PLpro, growth rescue. Potency, µM (doses to about 32.9 µM), without a hit: at the top dose activity, positive = growth rescue, hits mostly activators. 330,000 tested, 0.19% active. AID 485353, 2010; calls by dose curve; further: potency means the concentration at half of the fitted maximal effect; 0% is about no effect; nearly all actives have a fitted effect of over 55% in size
FBPA Giardia inh = qHTS Assay for Inhibitors of Fructose-1,6-bisphosphate Aldolase from Giardia Lamblia. A8B2U2. purified Giardia FBPA. Potency, µM (doses to about 59.6 µM), for the others: top-dose activity, negative = inhibition, hits mostly inhibitors. 290,000 tested, 0.71% active; further: potency means the concentration at half of the fitted maximal effect; on the % scale 0 is the no-effect control and ±100 the full control effect; nearly all actives have a fitted effect of over 55% in size
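Giardia FBPA (40 nM reagent) was preincubated 10 min at RT with compound (up to 57.5 uM final), then substrate plus GAPDH/TPI/NAD/arsenate coupling system with diaphorase/resazurin was added; resorufin fluorescence (525/598 nm) was read after 20 min.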
RE007 growth inh = qHTS Assay for Inhibitors of the HIV-1 protein Vpr | AID 651644, 2012 | Potency, µM (titrated, usually from 92.2 µM), for inactives: top-dose activity change, negative = less growth, actives largely listed as inhibitors | 360,000 tested, 0.21% active | S. pombe RE007 Vpr strain, BacTiter-Glo ATP luminescence, 24 h; active means well fitted falling curve with a large enough effect; inconclusive means small, poorly fitted or top-dose-only effect; inactive means no such curve, though single readings can be large or run the other way; further: potency means the concentration at half of the fitted maximal effect; on the % scale 0 is the no-effect control and ±100 the full control effect; nearly all actives have a fitted effect of over 50% in size
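Fission yeast RE007 carrying one integrated HIV-1 vpr copy, seeded at OD 0.01 in PMG+AL medium with 23 nL pinned compound. Grown 24 h at 30 degrees; viability read by BacTiter-Glo luminescence after 5 min.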
SARS PLpro yeast-2 = qHTS of Yeast-based Assay for SARS-CoV PLP: Hit Validation; shares compounds with SARS PLpro yeast-1; yeast expressing SARS-CoV PLpro, growth phenotype rescue; calls only; 1,000 tested, 19% active; AID 652038, 2013; call rule not given here
Numbers without * were called inactive; i = inactive; ? = inconclusive; nt = no result given; + = active, no number. Unless noted, the call rests on the fitted dose curve; in most records, active means well fitted curve in the direction sought with a large enough effect; inconclusive means small, poorly fitted or top-dose-only effect, or another doubt; inactive means no such curve, though single readings can be large; an effect the other way counts as inactive or inconclusive.

SMILES | LmPK inhibitor | Tb PYK inh | SARS PLpro yeast-1 | FBPA Giardia inh | RE007 growth inh | SARS PLpro yeast-2
CC(=O)N(C)Cc1ccc(C(=O)CCl)cc1 | -6% | -3% | 7.9µM* | -19% | 11% | +
COc1ccc(C(=O)NC(=S)NNC(=O)c2cnccn2)cc1OC | -2% | -16% | 4µM* | 21% | 4% | ?
Cc1ccc(CC(=O)O/N=C(\N)c2cccc([N+](=O)[O-])c2)cc1 | 1% | 1% | nt | 1% | 0% | i
CCc1cc2c(cc3c(=O)n(CC(=O)NCc4cc(Br)ccc4OC)ncn32)s1 | nt | 3% | nt | nt | nt | nt
CCc1ccc(-c2cn3c(n2)sc2cc(C(=O)NC4CCCCCC4)ccc23)cc1 | nt | -4% | nt | nt | nt | nt
Cc1sc2nc(CSCC(=O)N(C)c3ccccc3)[nH]c(=O)c2c1C | 2% | -3% | ? | -7% | -5% | i
COc1ccc(C)cc1NC(=O)c1cc2ccccc2cc1OCC(=O)NCc1ccco1 | 10% | 1% | 3.5µM* | -3% | -4% | +
COCCn1c(=O)c(C)nc2cnc(N3CCNCC3)nc21 | nt | 0% | nt | -7% | nt | nt
O=C(/C=C\Nc1cccc(F)c1)c1cccs1 | ? | -7% | -17% | 6% | ? | nt
CC1CCCCC1NC(=O)C(Cc1ccccc1)NS(=O)(=O)c1cccs1 (stereo unspecified) | 1% | 1% | ? | 2% | -3% | i
O=[N+]([O-])c1cccc(-c2ccc(/C=N/NC(=S)Nc3ccccc3)o2)c1 | 0% | 0% | ? | 9% | -3% | +
Cc1cccc(CS(=O)(=O)CC2Nc3ccc(C(=O)NCc4ccccc4)cc3NC2=O)c1 (stereo unspecified) | nt | -2% | nt | nt | nt | nt
CC(=O)C1=C(C)NC(SCC(N)=O)=C(C#N)C1CC(C)C (stereo unspecified) | -2% | ? | -3% | 6% | 7% | nt
CCCC(C(=O)O)N1C(=O)/C(=C/c2cccn2C)SC1=S (stereo unspecified) | 5% | -6% | ? | -4% | -7% | i
Cc1ccc2c(c1)C(=C(C#N)C#N)C(=O)N2CCN1CCCCC1 | 5% | -10% | 1% | ? | -23% | nt
COc1cccc(NC(=S)NN2C(C)CCCC2C)c1 (stereo unspecified) | -4% | -5% | ? | -5% | 12% | +
COc1ccc(/C=C(\C#N)C(=O)OCC(=O)NCc2ccc(Cl)cc2)cc1 | -2% | nt | ? | -1% | nt | i
CC(=NC(C)C)C1=C(O)CCC1=O | 1% | -4% | ? | -1% | 13% | i
CCN(c1cccc(C)c1)S(=O)(=O)c1cccc(C(=O)O)c1 | -3% | 0% | ? | 22% | 13% | i
CCCOC(=O)C1=C(C)N(C)C(=O)NC1c1cc2c(cc1[N+](=O)[O-])OCO2 (stereo unspecified) | 0% | -23% | ? | ? | -8% | nt
O=C1OCCN1C(=O)[C@H]1[C@H](c2ccccc2)C(c2cccc(Cl)c2)=NN1c1ccccc1 | nt | 2% | ? | -9% | -1% | +
CC(C)Nc1nc(NC(C)C)nc(OCCOC(=O)c2ccccc2)n1 | 3% | -1% | ? | -1% | -7% | i
O=c1[nH]c(=O)n(Cc2ccccc2)c(O)c1/C=N/NCCO | -4% | -2% | 0% | -6% | 3% | nt
CCCN(CC(=O)Nc1ccc(C)cc1Br)CC(=O)Nc1ccc(F)c(F)c1F | 0% | -2% | ? | -5% | -8% | i
COc1ccc(C2Nc3ccccc3C(=O)N2O)cc1CN1CCOCC1 (stereo unspecified) | -1% | -6% | 22µM* | -20% | 0% | i
SMILES | LmPK inhibitor | Tb PYK inh | SARS PLpro yeast-1 | FBPA Giardia inh | RE007 growth inh | SARS PLpro yeast-2
CCN(CC(=O)Nc1ccc(NC(C)=O)cc1)C(=O)/C=C/c1c(C)nn(-c2ccc(F)cc2)c1C | -8% | -2% | ? | nt | 2% | i
Cc1onc(-c2ccccc2)c1C(=O)NC(=S)NNC(=O)c1ccncc1 | -2% | 6% | 13µM* | ? | 1% | i
COc1ccc(N(CC(=O)Nc2nccs2)S(=O)(=O)c2c(C)nn(C)c2C)cc1 | 4% | -12% | ? | -6% | 11% | i
O=C(OCC(=O)N1CCN(c2ccccc2)CC1)c1cccc(Cl)c1 | 5% | 6% | ? | 3% | 9% | i
Cc1c(C)c2c(C)[nH]nc2oc1=O | -6% | 0% | ? | 0% | -17% | i
NC(=O)c1sc(=S)n2c1[nH]c(=O)c1sccc12 | -25% | -18% | -1% | -11% | -25% | nt
CNC(=O)Oc1ccc2ncccc2c1 | 3% | -11% | 14µM* | -2% | -2% | +
CC(C)OC(=O)CC1C(=O)NCCN1C(=S)NC(=O)CCc1ccccc1 (stereo unspecified) | 4% | -1% | -1% | -9% | 16% | nt
Cc1ccc(-n2c(C)cc(/C=N/NC(N)=S)c2C)cc1 | 2% | -4% | 11µM* | -3% | 3% | +
CCC(=O)Nc1sc2c(c1C(N)=O)CCN(Cc1ccccc1)C2 | 1% | -14% | 5% | ? | 15% | nt
COc1ccc(OC)c(-c2c3cc(O)c(=O)cc-3oc3cc(O)c(O)cc23)c1 | -22% | ? | ? | ? | ? | +
Cc1c(-c2ccccc2)n(-c2ccccc2O)c2nc3c(c(=O)n(C)c(=O)n3C)n12 | nt | 3% | nt | nt | nt | nt
CN(C(=O)COC(=O)Cc1ccc(Cl)cc1)C1CCCCC1 | nt | -2% | ? | nt | 1% | i
CCc1nc(SCc2cc(=O)c3cc(F)ccc3[nH]2)n[nH]1 | nt | 2% | nt | nt | nt | nt
Cc1ccc(C2=NC(C)(C)NC2=O)cc1 | -7% | 2% | ? | 3% | -17% | i
Oc1ccc(/C=N/N=C/c2ccc(O)c(O)c2)cc1O | -6% | -7% | -1% | ? | 11% | nt
CC1CCCN(c2nc3c(c(=O)[nH]c(=O)n3C)n2CCCc2ccccc2)C1 (stereo unspecified) | 2% | -2% | ? | 5% | 9% | i
